From the supplement of paper PMC6522484
± gives the standard deviation of the averaged measurements.

Experiments:
[1] = system: DLD1; assay: cell viability (CellTiter-Glo) relative to plate median (fraction of plate median); higher = more viable cells; conditions: 5 µM; treatment time 24 h; reporter: 7TFP
Summary of the method: (§1)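 After seeding in 384-well plates, colorectal cancer cell lines carrying stable lentiviral TCF/Wnt firefly luciferase reporters (7TFP or TCF4/Wnt) were left 24 h. Library compounds were then added at a final 5 µM for 24 h. A Tecan F500 reader measured firefly luciferase or CellTiterGlo luminescence on parallel plates, with each well normalised to the plate median by webcellHTS2 (additive, no log transformation), and two independent replicates averaged.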

[2] = system: HCT116; assay: as above; conditions: 5 µM; treatment time 24 h; reporter: TCF4/Wnt
Summary of the method: as §1

[3] = system: SW480; assay: as above; conditions: 5 µM; treatment time 24 h; reporter: 7TFP
Summary of the method: as §1

[4] = system: DLD1; assay: TCF/Wnt firefly luciferase reporter signal relative to plate median (fraction of plate median); higher = higher Wnt reporter signal; conditions: 5 µM; treatment time 24 h; reporter: 7TFP
Summary of the method: as §1

[5] = system: SW480; assay: as above; conditions: 5 µM; treatment time 24 h; reporter: 7TFP
Summary of the method: as §1

| Compound | cell viability [1] | cell viability [2] | cell viability [3] | TCF/Wnt firefly luciferase reporter signal [4] | TCF/Wnt firefly luciferase reporter signal [5] |
| --- | --- | --- | --- | --- | --- |
| C[C@]12CC[C@H](O)CC1=CC[C@@H]1[C@@H]2CC[C@]2(C)C(=O)CC[C@@H]12 | 1.04 | 1.15 ± 0.021 | 1.02 ± 0.021 | 1.04 ± 0.14 | 0.916 ± 0.026 |
| C=C(C)[C@H]1Cc2c(ccc3c(=O)c4c(oc23)COc2cc(OC)c(OC)cc2-4)O1 | 1.07 ± 0.12 | 1 ± 0.041 | 1.12 ± 0.2 | 1.04 ± 0.099 | 0.919 ± 0.13 |
| c1cncc([C@@H]2CCCCN2)c1 | 0.993 ± 0.011 | 0.952 ± 0.17 | 0.9635 ± 0.0078 | 0.971 ± 0.11 | 0.927 ± 0.044 |
| Nc1ccc([As](=O)(O)O)cc1 | 1.01 ± 0.021 | 1.09 ± 0.092 | 0.941 ± 0.04 | 0.976 ± 0.063 | 0.962 ± 0.028 |
| C[C@@H]1CC[C@@]2(OC1)O[C@H]1[C@@H](O)[C@H]3[C@@H]4CC[C@H]5C[C@@H](O[C@@H]6O[C@H](CO)[C@H](O[C@@H]7O[C@H](CO)[C@@H](O)[C@H](O[C@@H]8OC[C@@H](O)[C@H](O)[C@H]8O)[C@H]7O[C@@H]7O[C@H](CO)[C@H](O)[C@H](O[C@@H]8O[C@H](CO)[C@@H](O)[C@H](O)[C@H]8O)[C@H]7O)[C@H](O)[C@H]6O)[C@H](O)C[C@]5(C)[C@H]4CC[C@]3(C)[C@H]1[C@@H]2C | 1.02 ± 0.11 | 1.065 ± 0.0071 | 1.035 ± 0.0071 | 0.986 ± 0.09 | 1.095 ± 0.0071 |
| Oc1cc(Cl)ccc1Oc1ccc(Cl)cc1Cl | 0.936 ± 0.078 | 0.913 ± 0.011 | 0.954 ± 0.021 | 0.983 ± 0.15 | 0.893 ± 0.021 |
| CCC12C=CCN3CC[C@@]4(c5ccc(OC)cc5N(C)[C@H]4[C@@](O)(C(=O)OC)[C@@H]1OC(C)=O)[C@@H]32 (stereo not given in full) | 0.975 ± 0.035 | 0.953 ± 0.025 | 0.9915 ± 0.0021 | 0.857 ± 0.042 | 0.821 ± 0.021 |
| COC1CC(OC2CCC3(C)C(CCC4C3CCC3(C)C(C5=CC(=O)OC5)CCC43O)C2)OC(C)C1OC1OC(COC2OC(CO)C(O)C(O)C2O)C(O)C(O)C1O (stereo not given) | 0.873 ± 0.11 | 0.969 ± 0.0099 | 0.964 ± 0.044 | 1.14 ± 0.042 | 1.03 ± 0.098 |
| CN1[C@@H]2CC[C@H]1C[C@@H](OC(c1ccccc1)c1ccccc1N)C2 (stereo not given in full) | 0.982 ± 0.096 | 0.954 ± 0.0085 | 1.03 ± 0.028 | 0.999 ± 0.16 | 0.8705 ± 0.0035 |
| CN[C@@H]1[C@@H](O)[C@@H](O[C@@H]2[C@@H](O)[C@H](O[C@H]3O[C@H](CN)CC[C@H]3N)[C@@H](N)C[C@H]2N)OC[C@]1(C)O.CN[C@@H]1[C@@H](O)[C@@H](O[C@@H]2[C@@H](O)[C@H](O[C@H]3O[C@H]([C@@H](C)N)CC[C@H]3N)[C@@H](N)C[C@H]2N)OC[C@]1(C)O.CN[C@@H]1[C@@H](O)[C@@H](O[C@@H]2[C@@H](O)[C@H](O[C@H]3O[C@H]([C@@H](C)NC)CC[C@H]3N)[C@@H](N)C[C@H]2N)OC[C@]1(C)O | 1.06 ± 0.17 | 0.997 ± 0.089 | 1.03 ± 0.063 | 1.03 ± 0.028 | 1.04 ± 0.069 |
| COc1ccc(Cc2nccc3cc(OC)c(OC)cc23)cc1OC | 1.09 ± 0.085 | 1.01 ± 0.1 | 0.994 ± 0.066 | 0.961 ± 0.052 | 1.07 ± 0.057 |
| Cc1ccc(-c2nc3ccc(C)cn3c2CC(=O)N(C)C)cc1 | 1.02 ± 0.035 | 1.09 ± 0.16 | 0.955 ± 0.056 | 1.13 ± 0.085 | 0.988 ± 0.06 |
| CC(=O)C1CCC2C3CCC4C[C@H](O)CCC4(C)C3C[C@H](O)C12C (stereo partly drawn) [DIHYDROXY (3alpha,12alpha)PREGNAN-20-ONE] | 1.01 ± 0.042 | 1.12 ± 0.13 | 1.1 ± 0.064 | 0.9925 ± 0.0064 | 0.9855 ± 0.0021 |
| N#C[C@H](O[C@@H]1O[C@H](CO[C@@H]2O[C@H](CO)[C@@H](O)[C@H](O)[C@H]2O)[C@@H](O)[C@H](O)[C@H]1O)c1ccccc1 | 1.01 ± 0.09 | 1.04 ± 0.089 | 1.01 ± 0.042 | 0.757 ± 0.0042 | 0.916 ± 0.071 |
| C=CCc1ccc2c(c1)OCO2 | 0.985 ± 0.021 | 0.898 ± 0.13 | 1.06 ± 0.078 | 0.914 ± 0.16 | 0.952 ± 0.11 |
| CC(=O)O[C@H]1C[C@@H](OC(C)=O)C(C)(C)C2C[C@@H](OC(C)=O)[C@]3(C)C(CC[C@@]4(C)[C@H](c5ccoc5)C(=O)[C@H]5O[C@]543)[C@]21C (stereo not given in full) | 0.99 ± 0.014 | 1.06 ± 0.19 | 1.02 ± 0.035 | 1.2 ± 0.057 | 1.09 ± 0.078 |
| N[C@@H]1C[C@H]1c1ccccc1.N[C@H]1C[C@@H]1c1ccccc1 | 1.02 ± 0.059 | 0.959 ± 0.0042 | 0.956 ± 0.033 | 1.05 ± 0.17 | 0.892 ± 0.12 |
| CC(C)(O)[C@@H]1[C@H]2OC(=O)[C@@H]1[C@]1(O)C[C@H]3O[C@]34C(=O)O[C@H]2[C@]14C | 1.03 ± 0.046 | 0.949 ± 0.021 | 1.025 ± 0.0071 | 1.02 ± 0.17 | 1.04 ± 0.089 |
| N.N.[Cl][Pt][Cl] | 1.1 ± 0.11 | 1.07 ± 0.014 | 1.02 ± 0.014 | 0.939 ± 0.016 | 0.954 ± 0.08 |
| Oc1cccc2cccnc12 | 0.9665 ± 0.0035 | 0.967 ± 0.075 | 1.1 ± 0.028 | 1.03 ± 0.09 | 0.793 ± 0.037 |
| CC(C)Nc1nc(Cl)nc(NC(C)C)n1 | 1.02 ± 0.049 | 0.952 ± 0.0014 | 0.949 ± 0.025 | 0.973 ± 0.038 | 0.944 ± 0.018 |
| N#C/C(=C\c1ccc(O)cc1)C(=O)O [alpha-CYANO-4-HYDROXYCINNAMIC ACID] | 1.01 ± 0.014 | 1.04 ± 0.058 | 0.9385 ± 0.0078 | 0.996 ± 0.034 | 0.913 ± 0.033 |
| CNC(=O)ON=C(C)SC | 1.01 ± 0.021 | 0.928 ± 0.1 | 0.985 ± 0.035 | 0.98 ± 0.029 | 0.933 ± 0.058 |
| CC[C@H](C)[C@H]1O[C@]2(C=C[C@@H]1C)C[C@@H]1C[C@@H](C/C=C(\C)[C@@H](O[C@H]3C[C@H](OC)[C@@H](O[C@H]4C[C@H](OC)[C@@H](O)[C@H](C)O4)[C@H](C)O3)[C@@H](C)/C=C/C=C3\CO[C@@H]4[C@H](O)C(C)=C[C@@H](C(=O)O1)[C@]34O)O2.CO[C@H]1C[C@H](O[C@H]2[C@H](C)O[C@@H](O[C@@H]3/C(C)=C/C[C@@H]4C[C@@H](C[C@]5(C=C[C@H](C)[C@@H](C(C)C)O5)O4)OC(=O)[C@@H]4C=C(C)[C@@H](O)[C@H]5OC/C(=C\C=C\[C@@H]3C)[C@]54O)C[C@@H]2OC)O[C@@H](C)[C@@H]1O | 0.893 ± 0.083 | 0.931 ± 0.0028 | 1.01 | 0.977 ± 0.089 | 0.987 ± 0.033 |
| C[C@H]1O[C@H](O[C@H]2[C@H](O)[C@@H](O)[C@@H](O)[C@H](O)[C@@H]2O)[C@@H](N)C[C@@H]1NC(=N)C(=O)O | 0.989 ± 0.086 | 1.06 ± 0.035 | 1.035 ± 0.0071 | 1.03 ± 0.028 | 0.949 ± 0.086 |
| CC(C)(C)[C@]1(O)C[C@@H]2OC(=O)C[C@@]23C(=O)O[C@@H]2OC(=O)[C@H](O)[C@]213 | 0.922 ± 0.033 | 1.03 ± 0.05 | 1.01 ± 0.077 | 1.17 ± 0.042 | 1.07 ± 0.1 |
